Screening data deposited in PubChem by National Center for Advancing Translational Sciences (NCATS).
FMDV antiviral = foot and mouth disease virus antiviral activity | FMDV antiviral cell-based qHTS | Potency, µM (doses to about 57.9 µM), without a hit: top-dose activity change, negative = inhibition, most hits filed as inhibitors | hit rate 1.2% among 410,000; calls by dose curve; tested in HEK293T cells; note: read-out not given here; potency is the fitted concentration of half-maximal effect; nearly all actives have a fitted effect of over 45% in size
Lassa entry inh = inhibitors of Lassa virus binding or cell entry; Lassa virus pseudotype entry inhibition, cell reporter; Potency, µM (highest dose often 37.9 µM), inactives show at the highest dose activity change, negative = inhibition, most hits filed as inhibitors; hit rate 1.2% among 300,000; AID 540256; calls by dose curve; tested in HEK293 cells; note: potency is the fitted concentration of half-maximal effect; nearly all actives have a fitted effect of over 50% in size
HCV inhibitor = blocks hepatitis C virus; Huh7.5.1 HCVcc-Cre infection, luciferase reporter, 44 h; Potency, µM (top dose mostly 41.8 µM), for the others: at the highest dose activity change, negative = inhibition, actives largely listed as inhibitors; hit rate 3.4% among 340,000; AID 651820; active = well fitted inhibition curve with a large enough effect; inconclusive = small, poorly fitted or top-dose-only effect, or another doubt; inactive = no such curve, though single readings can be large or run the other way; note: potency is the fitted concentration of half-maximal effect
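After 44 h co-culture of compound, cells and HCVcc-Cre (~0.5 moi), substrate is added for 15 min at room temperature and luciferase measured over 15 sec. Cells were seeded at 1,000/well and pre-cultured 4 h.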
Marburg entry inh = inhibitors of Marburg virus binding or cell entry | AID 540276 | Marburg virus pseudotyped entry inhibition, cell reporter | Potency, µM (titrated, usually from 37.8 µM), inactives show at the highest dose activity change, negative = inhibition, actives largely listed as inhibitors | hit rate 1.8% among 300,000; calls by dose curve; tested in HEK293 cells; note: potency is the fitted concentration of half-maximal effect
HCMV antiviral = inhibitors of human cytomegalovirus; HFF cells, HCMV-luciferase reporter, 72 h; stronger effect = lower value; activity change, negative = inhibition, % at 57.5 µM; hit rate 4.5% among 410,000; in the data active = activity change below about -60%; inconclusive = no clear call, values can overlap the other calls; inactive = above about -39%
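Compounds were evaluated in HFFs infected with an HCMV luciferase reporter virus (MOI 1 PFU/cell). Luciferase in lysates collected 72 h post infection served as the replication measure.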
* hit, by the source's call; [ ] = dose if it differs, or a comment. Compounds with a hit are over-represented: about 7.9% of the library has one in this group of screens. % is set by controls: 0 for no effect and ±100 for the full control effect.

Results for O=Cc1c(NCc2cccc(F)c2)c2ccccc2[nH]c1=O ?
FMDV antiviral: 18%; Lassa entry inh: 11%; HCV inhibitor: -5%; Marburg entry inh: 5%; HCMV antiviral: 11

How did CC(=O)Nc1cc(C(F)(F)F)ccc1OCCOc1ccccc1 do in these assays?
FMDV antiviral: -28%; Lassa entry inh: 0%; HCV inhibitor: 10µM*; Marburg entry inh: -3%; HCMV antiviral: 16

What do the screens show for `COc1ccc(OC)c(-c2c3cc(O)c(=O)cc-3oc3cc(O)c(O)cc23)c1`?
FMDV antiviral: -26%; Lassa entry inh: inconclusive; HCV inhibitor: -12%; Marburg entry inh: 21µM*

Results for COc1ccc(/C=C/C(=O)c2c(C)cc(C)[nH]c2=O)c2ccccc12 ?
FMDV antiviral: -25%; Lassa entry inh: inconclusive; HCV inhibitor: 11µM*; Marburg entry inh: inconclusive; HCMV antiviral: -100*

How did CO[C@H]1C[C@H](O[C@@H]2/C(C)=C/C[C@@H]3C[C@@H](C[C@]4(CC[C@H](C)[C@@H](C5CCCCC5)O4)O3)OC(=O)[C@@H]3C=C(C)/C(=N/O)[C@H]4OC/C(=C\C=C\[C@@H]2C)[C@]43O)O[C@@H](C)[C@@H]1O do in these assays?
FMDV antiviral: -3%

How did CCCCCCCCCCOCCC(=O)O do in these assays?
FMDV antiviral: -8%[6.7 µM]

How did O=C(C1CCCCN1S(=O)(=O)c1ccccc1)N1CCCCC1 (stereo unspecified) do in these assays?
FMDV antiviral: -9%; Lassa entry inh: 7%; HCV inhibitor: inconclusive; Marburg entry inh: 0%; HCMV antiviral: -7

What do the screens show for `Cc1ccc2nc(-c3ccc(NC(=O)CCS(=O)(=O)c4ccccc4)cc3)sc2c1`?
FMDV antiviral: inconclusive; Lassa entry inh: 1.8µM*; HCV inhibitor: inconclusive; Marburg entry inh: inconclusive; HCMV antiviral: -71*

What do the screens show for `Cc1ccc(/C=C/C(=O)Nc2ccc(Oc3ccccc3)cc2)o1`?
FMDV antiviral: -4%; Lassa entry inh: -17%; HCV inhibitor: 11µM*; Marburg entry inh: inconclusive; HCMV antiviral: -30

How did C[C@@]12C(=O)N(c3cccc(Cl)c3)C(=O)N1[C@@H]1c3ccccc3OC[C@@H]1[C@H]2c1ccccc1 do in these assays?
FMDV antiviral: 0%; HCV inhibitor: inconclusive; HCMV antiviral: 94

How did CCOc1ccccc1C(=O)Nc1ccc2nc3c(c(Nc4ccc(OC)c(OC)c4)c2c1)CCCC3 do in these assays?
FMDV antiviral: inconclusive; Lassa entry inh: 10µM*; Marburg entry inh: inconclusive; HCMV antiviral: -103*

How did COc1ccc(-c2csc(NC(=O)CC(C)C)n2)cc1 do in these assays?
FMDV antiviral: inconclusive; Lassa entry inh: 13µM*; HCV inhibitor: -26%; Marburg entry inh: inconclusive; HCMV antiviral: -3

How did Cc1cc(C)cc(CO[C@H]2C=C[C@@H](c3ccccc3)O[C@H]2CO)c1 do in these assays?
Marburg entry inh: -24%[14.2 µM]

How did Cc1ccccc1C(=O)N1CCc2c(cnc(C)c2CNC(=O)CN2CCCCC2)C1 do in these assays?
FMDV antiviral: -20%

How did C/C=C(/C)C(=O)O[C@H]1C(C)=C2C([C@@H]1OC(=O)CCCCCCC)[C@@](C)(OC(C)=O)C[C@@H](OC(=O)CCC)[C@@]1(O)[C@H]2OC(=O)[C@@]1(C)O (stereo partly specified) do in these assays?
Marburg entry inh: 0.71µM*

Results for COc1ccc2[nH]c3c(Cl)ncnc3c2c1 ?
FMDV antiviral: -20%; Lassa entry inh: -23%; HCV inhibitor: inconclusive; Marburg entry inh: inconclusive; HCMV antiviral: 8

Results for O=C(CCl)N1N=C(c2ccco2)CC1c1cccs1 (stereo unspecified) ?
FMDV antiviral: inconclusive; Lassa entry inh: -27%; HCV inhibitor: inconclusive; Marburg entry inh: inconclusive

How did CN1OC(C)(CC(=O)NCc2ccccc2)N=C1c1ccccc1Cl (stereo unspecified) do in these assays?
HCMV antiviral: -4

Results for COc1cc(Br)cc(/C=N/N(CCO)C2=NS(=O)(=O)c3ccccc32)c1OC ?
FMDV antiviral: inconclusive; Lassa entry inh: -28%[46.1 µM]; HCV inhibitor: inconclusive; Marburg entry inh: 4µM*; HCMV antiviral: 58

How did Cc1nc2ccc(NC(=O)c3cccs3)cc2s1 do in these assays?
FMDV antiviral: 19%; Lassa entry inh: 5%[46.1 µM]; HCV inhibitor: 0%; Marburg entry inh: 13%[46.1 µM]; HCMV antiviral: 84

How did CC(=O)COc1cccc2ccc(/C=C/c3ccc(Br)s3)nc12 do in these assays?
FMDV antiviral: -3%; HCV inhibitor: 11µM*; HCMV antiviral: 37
